# Measurements published in the supplement of paper PMC4466140.
# Molecular target: AgAbp1
# Test: SPOT peptide array binding signal intensity (averaged, normalized) (arbitrary units (background-subtracted, floor 0; scale differs between SH3 domains)); higher = stronger binding of the SH3 domain to the peptide
# Method in brief: (§1)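 Detection of bound protein relied on anti-GST antibody, an HRP anti-mouse secondary and luminol, with imaging and quantification in Genespotter. The bound protein was GST-fused SH3 domains from four yeast species, incubated at 10 μg/ml overnight at 4°C in TBS-based blocking buffer on cellulose membranes carrying synthetic 15-mer peptides with cysteines replaced by serines. Binding signal is normalized, background-subtracted spot intensity averaged over replicates, in arbitrary units that differ between domains.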
row,Binder,SPOT peptide array binding signal intensity
1,QQEQNTPPLPPKPKS,10.5

# Molecular target: AgBbc1
# Test: as above
# Method in brief: as §1
row,Binder,SPOT peptide array binding signal intensity
1,QQEQNTPPLPPKPKS,≤ 0

# Molecular target: AgBem1-D1
# Test: as above
# Method in brief: as §1
row,Binder,SPOT peptide array binding signal intensity
1,QQEQNTPPLPPKPKS,≤ 0

# Molecular target: AgBzz1-D1
# Test: as above
# Method in brief: as §1
row,Binder,SPOT peptide array binding signal intensity
1,QQEQNTPPLPPKPKS,194

# Molecular target: AgBzz1-D2
# Test: as above
# Method in brief: as §1
row,Binder,SPOT peptide array binding signal intensity
1,QQEQNTPPLPPKPKS,5.5

# Molecular target: AgCyk3
# Test: as above
# Method in brief: as §1
row,Binder,SPOT peptide array binding signal intensity
1,QQEQNTPPLPPKPKS,≤ 0

# Molecular target: AgFus1
# Test: as above
# Method in brief: as §1
row,Binder,SPOT peptide array binding signal intensity
1,QQEQNTPPLPPKPKS,≤ 0

# Molecular target: AgHof1
# Test: as above
# Method in brief: as §1
row,Binder,SPOT peptide array binding signal intensity
1,QQEQNTPPLPPKPKS,760

# Molecular target: AgHse1
# Test: as above
# Method in brief: as §1
row,Binder,SPOT peptide array binding signal intensity
1,QQEQNTPPLPPKPKS,≤ 0

# Molecular target: AgLsb1
# Test: as above
# Method in brief: as §1
row,Binder,SPOT peptide array binding signal intensity
1,QQEQNTPPLPPKPKS,≤ 0

# Molecular target: AgLsb4
# Test: as above
# Method in brief: as §1
row,Binder,SPOT peptide array binding signal intensity
1,QQEQNTPPLPPKPKS,151

# Molecular target: AgMyo5
# Test: as above
# Method in brief: as §1
row,Binder,SPOT peptide array binding signal intensity
1,QQEQNTPPLPPKPKS,≤ 0

# Molecular target: AgNbp2
# Test: as above
# Method in brief: as §1
row,Binder,SPOT peptide array binding signal intensity
1,QQEQNTPPLPPKPKS,≤ 0

# Molecular target: AgRvs167
# Test: as above
# Method in brief: as §1
row,Binder,SPOT peptide array binding signal intensity
1,QQEQNTPPLPPKPKS,≤ 0

# Molecular target: AgSho1
# Test: as above
# Method in brief: as §1
row,Binder,SPOT peptide array binding signal intensity
1,QQEQNTPPLPPKPKS,16.5

# Molecular target: AgSla1-D1-D2
# Test: as above
# Method in brief: as §1
row,Binder,SPOT peptide array binding signal intensity
1,QQEQNTPPLPPKPKS,2

# Molecular target: AgSla1-D3
# Test: as above
# Method in brief: as §1
row,Binder,SPOT peptide array binding signal intensity
1,QQEQNTPPLPPKPKS,3.75

# Molecular target: CaAbp1-D1
# Test: as above
# Method in brief: as §1
row,Binder,SPOT peptide array binding signal intensity
1,QQEQNTPPLPPKPKS,53

# Molecular target: CaAbp1-D2
# Test: as above
# Method in brief: as §1
row,Binder,SPOT peptide array binding signal intensity
1,QQEQNTPPLPPKPKS,33.5

# Molecular target: CaBbc1
# Test: as above
# Method in brief: as §1
row,Binder,SPOT peptide array binding signal intensity
1,QQEQNTPPLPPKPKS,9

# Molecular target: CaBem1-D1
# Test: as above
# Method in brief: as §1
row,Binder,SPOT peptide array binding signal intensity
1,QQEQNTPPLPPKPKS,≤ 0

# Molecular target: CaBzz1-D1
# Test: as above
# Method in brief: as §1
row,Binder,SPOT peptide array binding signal intensity
1,QQEQNTPPLPPKPKS,166

# Molecular target: CaBzz1-D2
# Test: as above
# Method in brief: as §1
row,Binder,SPOT peptide array binding signal intensity
1,QQEQNTPPLPPKPKS,34.8

# Molecular target: CaCyk3
# Test: as above
# Method in brief: as §1
row,Binder,SPOT peptide array binding signal intensity
1,QQEQNTPPLPPKPKS,≤ 0

# Molecular target: CaFus1
# Test: as above
# Method in brief: as §1
row,Binder,SPOT peptide array binding signal intensity
1,QQEQNTPPLPPKPKS,9

# Molecular target: CaHof1
# Test: as above
# Method in brief: as §1
row,Binder,SPOT peptide array binding signal intensity
1,QQEQNTPPLPPKPKS,0.25

# Molecular target: CaHse1
# Test: as above
# Method in brief: as §1
row,Binder,SPOT peptide array binding signal intensity
1,QQEQNTPPLPPKPKS,404

# Molecular target: CaLsb1
# Test: as above
# Method in brief: as §1
row,Binder,SPOT peptide array binding signal intensity
1,QQEQNTPPLPPKPKS,0.5

# Molecular target: CaLsb4
# Test: as above
# Method in brief: as §1
row,Binder,SPOT peptide array binding signal intensity
1,QQEQNTPPLPPKPKS,1300

# Molecular target: CaMyo5
# Test: as above
# Method in brief: as §1
row,Binder,SPOT peptide array binding signal intensity
1,QQEQNTPPLPPKPKS,≤ 0

# Molecular target: CaNbp2
# Test: as above
# Method in brief: as §1
row,Binder,SPOT peptide array binding signal intensity
1,QQEQNTPPLPPKPKS,≤ 0

# Molecular target: CaRvs167
# Test: as above
# Method in brief: as §1
row,Binder,SPOT peptide array binding signal intensity
1,QQEQNTPPLPPKPKS,≤ 0

# Molecular target: CaRvs167-3
# Test: as above
# Method in brief: as §1
row,Binder,SPOT peptide array binding signal intensity
1,QQEQNTPPLPPKPKS,≤ 0

# Molecular target: CaSho1
# Test: as above
# Method in brief: as §1
row,Binder,SPOT peptide array binding signal intensity
1,QQEQNTPPLPPKPKS,13.5

# Molecular target: CaSla1-D1-D2
# Test: as above
# Method in brief: as §1
row,Binder,SPOT peptide array binding signal intensity
1,QQEQNTPPLPPKPKS,≤ 0

# Molecular target: CaSla1-D3
# Test: as above
# Method in brief: as §1
row,Binder,SPOT peptide array binding signal intensity
1,QQEQNTPPLPPKPKS,≤ 0

# Molecular target: ScAbp1
# Test: as above
# Method in brief: as §1
row,Binder,SPOT peptide array binding signal intensity
1,QQEQNTPPLPPKPKS,5

# Molecular target: ScBbc1
# Test: as above
# Method in brief: as §1
row,Binder,SPOT peptide array binding signal intensity
1,QQEQNTPPLPPKPKS,2.5

# Molecular target: ScBem1-D1
# Test: as above
# Method in brief: as §1
row,Binder,SPOT peptide array binding signal intensity
1,QQEQNTPPLPPKPKS,≤ 0

# Molecular target: ScBzz1-D1
# Test: as above
# Method in brief: as §1
row,Binder,SPOT peptide array binding signal intensity
1,QQEQNTPPLPPKPKS,7

# Molecular target: ScBzz1-D2
# Test: as above
# Method in brief: as §1
row,Binder,SPOT peptide array binding signal intensity
1,QQEQNTPPLPPKPKS,3

# Molecular target: ScCyk3
# Test: as above
# Method in brief: as §1
row,Binder,SPOT peptide array binding signal intensity
1,QQEQNTPPLPPKPKS,1

# Molecular target: ScFus1
# Test: as above
# Method in brief: as §1
row,Binder,SPOT peptide array binding signal intensity
1,QQEQNTPPLPPKPKS,≤ 0

# Molecular target: ScHof1
# Test: as above
# Method in brief: as §1
row,Binder,SPOT peptide array binding signal intensity
1,QQEQNTPPLPPKPKS,109

# Molecular target: ScHse1
# Test: as above
# Method in brief: as §1
row,Binder,SPOT peptide array binding signal intensity
1,QQEQNTPPLPPKPKS,≤ 0

# Molecular target: ScLsb1
# Test: as above
# Method in brief: as §1
row,Binder,SPOT peptide array binding signal intensity
1,QQEQNTPPLPPKPKS,223

# Molecular target: ScLsb2
# Test: as above
# Method in brief: as §1
row,Binder,SPOT peptide array binding signal intensity
1,QQEQNTPPLPPKPKS,≤ 0

# Molecular target: ScLsb3
# Test: as above
# Method in brief: as §1
row,Binder,SPOT peptide array binding signal intensity
1,QQEQNTPPLPPKPKS,3310

# Molecular target: ScLsb4
# Test: as above
# Method in brief: as §1
row,Binder,SPOT peptide array binding signal intensity
1,QQEQNTPPLPPKPKS,67

# Molecular target: ScMyo3
# Test: as above
# Method in brief: as §1
row,Binder,SPOT peptide array binding signal intensity
1,QQEQNTPPLPPKPKS,≤ 0

# Molecular target: ScMyo5
# Test: as above
# Method in brief: as §1
row,Binder,SPOT peptide array binding signal intensity
1,QQEQNTPPLPPKPKS,≤ 0

# Molecular target: ScNbp2
# Test: as above
# Method in brief: as §1
row,Binder,SPOT peptide array binding signal intensity
1,QQEQNTPPLPPKPKS,≤ 0

# Molecular target: ScPex13
# Test: as above
# Method in brief: as §1
row,Binder,SPOT peptide array binding signal intensity
1,QQEQNTPPLPPKPKS,680

# Molecular target: ScRvs167
# Test: as above
# Method in brief: as §1
row,Binder,SPOT peptide array binding signal intensity
1,QQEQNTPPLPPKPKS,58.3

# Molecular target: ScSho1
# Test: as above
# Method in brief: as §1
row,Binder,SPOT peptide array binding signal intensity
1,QQEQNTPPLPPKPKS,152

# Molecular target: ScSla1-D1-D2
# Test: as above
# Method in brief: as §1
row,Binder,SPOT peptide array binding signal intensity
1,QQEQNTPPLPPKPKS,≤ 0

# Molecular target: ScSla1-D3
# Test: as above
# Method in brief: as §1
row,Binder,SPOT peptide array binding signal intensity
1,QQEQNTPPLPPKPKS,≤ 0

# Molecular target: SpAbp1-D1
# Test: as above
# Method in brief: as §1
row,Binder,SPOT peptide array binding signal intensity
1,QQEQNTPPLPPKPKS,23.5

# Molecular target: SpBbc1
# Test: as above
# Method in brief: as §1
row,Binder,SPOT peptide array binding signal intensity
1,QQEQNTPPLPPKPKS,0.5

# Molecular target: SpBzz1-D1
# Test: as above
# Method in brief: as §1
row,Binder,SPOT peptide array binding signal intensity
1,QQEQNTPPLPPKPKS,336

# Molecular target: SpBzz1-D2
# Test: as above
# Method in brief: as §1
row,Binder,SPOT peptide array binding signal intensity
1,QQEQNTPPLPPKPKS,≤ 0

# Molecular target: SpCyk3
# Test: as above
# Method in brief: as §1
row,Binder,SPOT peptide array binding signal intensity
1,QQEQNTPPLPPKPKS,1.5

# Molecular target: SpHof1
# Test: as above
# Method in brief: as §1
row,Binder,SPOT peptide array binding signal intensity
1,QQEQNTPPLPPKPKS,≤ 0

# Molecular target: SpHof1-2
# Test: as above
# Method in brief: as §1
row,Binder,SPOT peptide array binding signal intensity
1,QQEQNTPPLPPKPKS,12.2

# Molecular target: SpHof1-3
# Test: as above
# Method in brief: as §1
row,Binder,SPOT peptide array binding signal intensity
1,QQEQNTPPLPPKPKS,16

# Molecular target: SpHse1
# Test: as above
# Method in brief: as §1
row,Binder,SPOT peptide array binding signal intensity
1,QQEQNTPPLPPKPKS,28.2

# Molecular target: SpLsb1
# Test: as above
# Method in brief: as §1
row,Binder,SPOT peptide array binding signal intensity
1,QQEQNTPPLPPKPKS,585

# Molecular target: SpLsb4
# Test: as above
# Method in brief: as §1
row,Binder,SPOT peptide array binding signal intensity
1,QQEQNTPPLPPKPKS,1340

# Molecular target: SpMyo1
# Test: as above
# Method in brief: as §1
row,Binder,SPOT peptide array binding signal intensity
1,QQEQNTPPLPPKPKS,≤ 0

# Molecular target: SpNbp2
# Test: as above
# Method in brief: as §1
row,Binder,SPOT peptide array binding signal intensity
1,QQEQNTPPLPPKPKS,≤ 0

# Molecular target: SpPex13
# Test: as above
# Method in brief: as §1
row,Binder,SPOT peptide array binding signal intensity
1,QQEQNTPPLPPKPKS,≤ 0

# Molecular target: SpRvs167
# Test: as above
# Method in brief: as §1
row,Binder,SPOT peptide array binding signal intensity
1,QQEQNTPPLPPKPKS,462

# Molecular target: SpSla1-D1-D2
# Test: as above
# Method in brief: as §1
row,Binder,SPOT peptide array binding signal intensity
1,QQEQNTPPLPPKPKS,≤ 0

# Molecular target: SpSla1-D3
# Test: as above
# Method in brief: as §1
row,Binder,SPOT peptide array binding signal intensity
1,QQEQNTPPLPPKPKS,≤ 0
